# Bioassay records (PubChem BioAssay)
# WNV protease inh: inhibitors of WNV NS2B-NS3 protease, primary screen, biochemical, fluorogenic substrate | fluorogenic substrate Ex360/Em465; active compounds read low | z-score (concentration not given with the values) | hit rate 0.18% among 65,000 | Genome polyprotein (West Nile virus), P06935; in the data active means z-score below about -3
# M1 ag: M1 muscarinic receptor agonists, primary screen, CHO-M1 cells, Fluo-4 calcium, agonist mode; AID 626, 2007; hit rate 3% among 64,000; B-score at 10 µM; Muscarinic acetylcholine receptor M1; Fluo-4 calcium fluorescence; active compounds read high;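 active means fluorescence rise, raw or as B-score row- and column-corrected plate score, outside the 99.7% band of its plate's samples, either direction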
# M1 antagonist: antagonists of rat M1 muscarinic receptor; AID 628, 2007; Muscarinic acetylcholine receptor M1 (Rattus norvegicus), P08482; B-score at 10 µM; CHO-M1 cells, Fluo-4 calcium, ACh EC80 antagonist mode; active compounds read low; hit rate 3.4% among 64,000;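 active means calcium fluorescence response, raw or row-and-column corrected B-score, differing from the plate sample mean either way at a set confidence level, mostly lower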
# Target sequence (P08482 whole entry, looked up): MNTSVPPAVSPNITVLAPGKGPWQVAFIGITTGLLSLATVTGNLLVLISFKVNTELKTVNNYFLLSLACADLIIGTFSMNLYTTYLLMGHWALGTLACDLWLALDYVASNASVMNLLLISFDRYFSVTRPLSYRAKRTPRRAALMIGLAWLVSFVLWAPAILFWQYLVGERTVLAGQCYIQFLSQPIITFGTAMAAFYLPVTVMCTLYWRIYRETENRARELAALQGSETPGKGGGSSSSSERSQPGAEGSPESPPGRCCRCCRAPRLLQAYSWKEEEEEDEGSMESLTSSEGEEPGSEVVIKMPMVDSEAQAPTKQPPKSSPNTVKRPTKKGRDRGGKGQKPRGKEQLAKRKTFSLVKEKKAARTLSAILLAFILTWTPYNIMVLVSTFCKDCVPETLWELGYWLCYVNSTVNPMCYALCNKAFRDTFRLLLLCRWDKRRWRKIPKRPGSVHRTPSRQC
# D1 mod: D1 CRE-luciferase signal change, two-sided – cell-based, HEK293 D1, dopamine EC30, D1 allosteric modulator project, primary screen. B-score at 10 µM. hit rate 5.9% among 58,000. dopamine EC30 potentiation; actives deviate in either direction. D(1A) dopamine receptor (Homo sapiens), P21728;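 active means luminescence count or its row- and column-corrected plate score outside the 99.7% band of the plate's sample wells, on either side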
# Htt clearance: clearance of mutant huntingtin inclusions, primary screen, imaging, HeLa Exon1htt(103Q)mCFP, confocal imaging. aggregate imaging; zero = plate's median compound well. inhibition, % at 1.5 µM. hit rate 0.42% among 47,000;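 active means inhibition of aggregate fluorescence above about 70%, also judged a hit by eye on the cell image, limit read from the data, passing the limit was not always enough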;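 further: cells exposed to compound for three days before fixation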
# D1 PAM confirm: D1 receptor positive allosteric modulators, retest, confirmation, cell-based, HEK293 D1, CRE-luciferase, duplicate; shares compounds with D1 mod; dopamine EC30 potentiation; active compounds read high; luminescence at 10 µM; hit rate 88% among 2,200; AID 642, 2007;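 active means luminescence in either of two replicates above the same-plate mean plus 3 SD of the low-dose dopamine control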
# D1 no dopamine: D1 receptor agonism without dopamine, confirmation, mechanism study for D1 allosteric modulator project, cell-based, HEK293 D1, CRE-luciferase, secondary assay 1; hit rate 0.8% among 1,900; luminescence, no dopamine; active compounds read high; shares compounds with D1 mod; luminescence at 10 µM; in the data active means luminescence above about 3900
# Isoprot counter: alters isoproterenol CRE-luciferase response in HEK293 cells | shares compounds with D1 mod | HEK293 D1 CRE-luciferase, isoproterenol EC30 counter-screen | calls only at 10 µM | hit rate 63% among 2,200;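 active means luminescence in either replicate above plate mean of wells with a partly effective reference agonist dose plus 3 SD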;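 further: isoproterenol raises cAMP through native beta-adrenoceptor Gs so signal bypasses D1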
# Active calls of the source: *; i = inactive; . = no result shown; + = active, no number. Compounds with a hit are over-represented: about 8.9% of the library has one in this group of screens.
SMILES,WNV protease inh,M1 ag,M1 antagonist,D1 mod,Htt clearance,D1 PAM confirm,D1 no dopamine,Isoprot counter
CCOC(=O)C(C)n1cnc2c(oc3ccccc32)c1=O (stereo not given),1.5,0.53,0.44,0.057,43,.,.,.
Cn1nnnc1Sc1ncnc2scc(-c3ccccc3)c12,1.4,-0.75,1.5,5.6*,.,22236*,1604,+
CCOC(=O)c1sc(NC(C)=O)c(C(=O)OCC)c1C,1.9,1.8,0.052,.,-36,.,.,.
COc1cccc(-c2csc3nnc(SCC(=O)c4ccc(NC(C)=O)cc4)n23)c1,-0.54,-0.14,-0.61,3*,.,9644*,1744,+
Cc1nnc(SCC(=O)N2CCC(C(N)=O)CC2)s1,-0.83,0.59,0.32,0.57,65,.,.,.
Cc1cc(-c2ccccc2)nc2cc(C(N)=O)nn12,-0.42,0.45,-1.3,9.4*,.,9500*,1480,+
O=C(OCC#CCSc1nnc(-c2ccc(Br)cc2)o1)c1ccco1,-0.47,-0.039,-1.3,4.8*,24,7080*,1620,i
COC(=O)c1ccc(CS(=O)(=O)c2ccccc2C)o1,0.12,-0.31,-0.67,4.6*,.,6940,1632,i
Brc1ccc(-c2nnc3n2-c2ccccc2CC3)cc1,-0.06,-0.21,-0.88,3.9*,.,13056*,1744,+
CC(C)(C#CCN1CCCC1)OCCC#N,1.3,-1.2,-1.8,1.3,.,.,.,.
O=S(=O)(NCc1ccc2c(c1)OCO2)c1cccc(S(=O)(=O)N2CCOCC2)c1,0.43,-0.68,-0.085,-0.19,.,.,.,.
Cc1ccc2nc(NC(=O)CSCC(=O)OCC(=O)c3ccc(Br)cc3)sc2c1,.,.,.,.,-42,.,.,.
CCOc1ccc(N2CCn3c2nc2c3c(=O)n(CCc3ccccc3)c(=O)n2C)cc1,-0.1,-0.34,0.4,-0.036,.,.,.,.
N#CCn1c(C2CCCCC2)nc2ccccc2c1=O,-0.32,0.75,-0.085,8.4*,.,16652*,1540,+
COn1c(SC(C)C)nc2ccccc2c1=O,.,.,.,.,21,.,.,.
CCC(=O)N(Cc1ccco1)c1nc(-c2ccc(OC)cc2)cs1,.,.,.,.,57,.,.,.
CCSc1nncn1/N=C/c1ccc(OC)c(OC)c1,-0.75,1.4,1.9,8.3*,.,15592*,1796,+
O=S(=O)(Nc1ccc(O)c(Sc2nc3ccccc3s2)c1)c1ccc(Cl)cc1,.,.,.,.,13,.,.,.
Cc1cccc(C2CC(c3ccc(F)cc3)Nc3nc(N)nn32)c1 (stereo not given),-0.55,0.35,-0.083,4.7*,.,11784*,1444,i
NC(=O)c1cnn2c(C(F)(F)F)cc(-c3ccccc3)nc12,0.17,0.45,0.58,7.9*,15,17628*,1408,+
CCOC(=O)c1c(N)c(C#N)c2n1CCCCC2,-0.86,0.043,0.0023,11*,.,10284*,1420,+
CCOC(=O)C1CCN(S(=O)(=O)c2cccc(-c3cn4cc(Cl)ccc4n3)c2)CC1,.,.,.,.,-56,.,.,.
COc1ccccc1NC(=O)CSc1ccc2nnc(-c3cccnc3)n2n1,-0.77,-0.25,-0.21,2.5*,.,8024,1728,i
O=c1oc2ccccc2c2c1ncn2C1CCCCC1,-0.66,-0.42,0,7.4*,59,20596*,1756,+
Cc1cc(NC(=O)c2cc(S(=O)(=O)N3CCCCC3)ccc2C)n(-c2ccccn2)n1,0.85,0.02,-0.028,21*,.,16476*,1732,+
SMILES,WNV protease inh,M1 ag,M1 antagonist,D1 mod,Htt clearance,D1 PAM confirm,D1 no dopamine,Isoprot counter
CCOCCCN1C(=O)C(O)=C(C(C)=O)C1c1cccs1 (stereo not given),.,.,.,.,-28,.,.,.
CC(C)CN1CN(S(=O)(=O)c2cccs2)c2nc3ccccc3nc21,0.53,-0.52,-0.24,11*,.,18664*,1708,+
COC(=O)c1c(NC(=O)CN2CCN(c3ccccc3OC)CC2)c2c(C)cccc2n1C,-0.03,3,-0.093,-0.6,.,.,.,.
O=c1oc2ccccc2c(N2CCCCC2)c1CN1CCCC1,.,.,.,.,52,.,.,.
CCOc1ccc(-c2nc(CSc3nncs3)cs2)cc1OC,-1.6,0.18,0.67,23*,27,21360*,.,+
CN(Cc1ccccc1)c1nc2c(c(=O)[nH]c(=O)n2C)n1C,-1,-0.16,-0.043,-0.12,.,.,.,.
COc1ccc(CN(C(=O)c2ccco2)c2ccc(C)cc2)cc1OC,0.61,0.0022,0.72,10*,-57,22164*,1620,+
Cn1nnnc1Sc1ncnc2scc(-c3ccc(F)cc3)c12,-0.42,-0.7,-0.41,12*,-97,4984,1648,i
CCCCN(C)C(=O)c1cn(CC)c2ccc(S(=O)(=O)N(C)C)cc2c1=O,-1.3,-0.0042,-1,3*,.,5816,1512,i
Cc1snc(S(=O)(=O)/C(C#N)=N/Nc2ccc(C(F)(F)F)cc2)c1C#N,.,.,.,.,43,.,.,.
CCOC(=O)N1CCC(NC(=O)c2cc(C)c3c(C)nn(-c4ccccc4)c3n2)CC1,-0.06,1.9,0.0031,.,22,.,.,.
Cc1ccc(-n2ncc(C#N)c2/N=C/N2CCOCC2)cc1,-1.3,-0.16,1.3,14*,-11,14372*,1604,+
CCOC(=O)C1=C(C)NC(C)=C(C(=O)OCC)C1C(=O)OCC(=O)c1ccc2c(c1)OCCO2,-0.02,0.27,-0.94,10*,.,7616*,1608,+
O=c1oc2ccccc2c2c1ncn2-c1ccccc1,0.19,-0.79,-0.098,3.6*,-38,9304*,1488,+
Cc1csc(NC(=O)c2cnc3ccccn3c2=O)n1,-0.16,-0.1,-0.36,-1.6,.,.,.,.
CC(C)OC(=O)CN1CCN(C2c3ccccc3-c3ccccc32)CC1,-0.12,-0.52,-0.67,0.04,-20,.,.,.
CC1CCCCN1C(=O)CSc1nc(C2CC2)nc2c1cnn2-c1ccccc1 (stereo not given),-0.5,-0.84,-0.32,4*,.,7396*,1340,i
O=c1[nH]c2ccccc2n1CCC1CCCCC1,.,.,.,.,-18,.,.,.
CCCc1nc2ccccc2c2nc(N)nn12,-0.79,-0.3,-0.052,27*,.,19312*,1684,+
